GLP1R cytotox: cytotoxic in the GLP-1 receptor inverse agonist counter-screen; HEK293 cAMP-luciferase reporter cells, luminescence, 24 h; Potency, µM (series often up to 38.3 µM), for inactives: top-dose activity change, negative = inhibition, usual class: inhibitors; hit rate 0.13% among 410,000; AID 624418;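 also: loss of luciferase light is scored as toxicity; potency is read from the fitted curve at half-maximal effect; % is scaled to controls: 0 for no effect and ±100 for the full control effect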
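To flag toxic compounds, the library was rerun on cells for 24 hr at 37 deg C and 5% CO2. Viability-linked luminescence was captured 12 min after adding luciferase detection reagent.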
GLP1R inv ag: GLP-1 receptor (human) inverse agonism; P43220; HEK293 GLP-1R CRE-luciferase, luminescence, 24 h; GLP-1R form is constitutively active; Potency, µM (doses to about 38.3 µM), for the others: at the highest dose activity change, negative = inhibition, usual class: inhibitors; hit rate 1.6% among 410,000; AID 624417; also: potency is read from the fitted curve at half-maximal effect; % is scaled to controls: 0 for no effect and ±100 for the full control effect; nearly all actives have a fitted effect of over 55% in size
Target sequence (P43220 whole entry, looked up): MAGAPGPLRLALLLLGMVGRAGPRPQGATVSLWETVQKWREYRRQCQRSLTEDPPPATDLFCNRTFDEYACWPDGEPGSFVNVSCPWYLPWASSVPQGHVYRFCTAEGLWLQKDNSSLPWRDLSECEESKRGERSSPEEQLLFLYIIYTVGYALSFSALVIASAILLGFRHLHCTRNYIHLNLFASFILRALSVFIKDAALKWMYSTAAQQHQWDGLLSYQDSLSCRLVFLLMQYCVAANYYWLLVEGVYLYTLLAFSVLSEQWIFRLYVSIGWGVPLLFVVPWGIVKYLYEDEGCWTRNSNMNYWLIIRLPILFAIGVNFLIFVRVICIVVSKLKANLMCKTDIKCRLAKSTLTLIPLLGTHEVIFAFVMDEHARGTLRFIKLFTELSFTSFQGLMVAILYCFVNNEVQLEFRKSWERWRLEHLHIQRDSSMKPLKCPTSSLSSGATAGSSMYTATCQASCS
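Using stably transfected HEK293 (constitutively active GLP-1R, cAMP-luciferase reporter), compounds were incubated 24 hr and luciferase measured by luminescence.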
TrxR1 substrate: rat thioredoxin reductase 1 substrate activity | purified TrxR1 substrate turnover, NADPH consumption readout | hit rate 0.01% among 390,000 | Potency, µM (top dose mostly 114 µM), for the others: top-dose activity change, negative = substrate turnover | O89049; also: potency is read from the fitted curve at half-maximal effect; % is scaled to controls: 0 for no effect and ±100 for the full control effect; nearly all actives have a fitted effect of over 50% in size
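Rat TrxR1, dispensed at 90 nM, was prereduced with 400 uM NADPH (final) for 5 min at ~22 deg C, then incubated with compound 15 min before 400 uM selenite. A first-read NADPH fluorescence drop versus no-compound background flagged substrates.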
GLP-1R agonist: activates the human GLP-1 receptor; HEK293 GLP-1R CRE-luciferase, luminescence, 4-6 h; cells express a hypersensitive GLP-1R form; AID 624172; Potency, µM (titrated, usually from 45.6 µM), without a hit: top-dose activation, usual class: activators; hit rate 0.007% among 380,000; P43220; also: potency is read from the fitted curve at half-maximal effect; % of control where 0% means no effect
rTrxR1 inhibitor: rat TrxR1 inhibition; O89049; recombinant rTrxR1, NADPH fluorescence consumption, selenite substrate; Potency, µM (titrated, usually from 114 µM), for the others: at the top dose activity change, negative = inhibition, usual class: inhibitors; hit rate 1% among 390,000; also: potency is read from the fitted curve at half-maximal effect; % is scaled to controls: 0 for no effect and ±100 for the full control effect; nearly all actives have a fitted effect of over 65% in size
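Rat TrxR1 (90 nM in the dispensed reagent) was pre-reduced with 400 uM NADPH for 5 min at room temperature, then incubated with compound for 15 min. After 400 uM selenite was added, NADPH fluorescence (Ex 340/Em 450 nm) was followed for 8 min.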
mIDH1 inhibitor: blocks human mutant IDH1 R132H enzyme; Potency, µM (highest dose often 76.6 µM), for inactives: at the top dose activity change, negative = inhibition, hits mostly inhibitors; IDH1-R132H enzyme, NADPH consumption, diaphorase/resazurin fluorescence; O75874; hit rate 0.093% among 390,000; also: potency is read from the fitted curve at half-maximal effect; % is scaled to controls: 0 for no effect and ±100 for the full control effect; nearly all actives have a fitted effect of over 65% in size
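IDH1-R132H (0.5 ug/mL) preincubated 30 min with compound, then NADPH (0.016 mM) and alpha-KG (2 mM) added; 80 min at RT, pH 7.5. Remaining NADPH coupled via diaphorase/resazurin to fluorescence (540/590 nm); concentration-response curves normalized to no-enzyme control.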
Resorufin autofl: interferes with resorufin fluorescence in IDH1 counter-screen; AID 623980; inhibition of signal, % at 51.2 µM; 750 tested, under 10 active; Resorufin detection reagent fluorescence interference, cell-free; shares compounds with mIDH1 inhibitor;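 also: 0% = wells with normal resorufin and full inhibition = wells lacking resorufin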
IDH1 WT: selectivity of mutant IDH1 inhibitors: human wild-type IDH1; shares compounds with mIDH1 inhibitor; WT IDH1 enzyme, NADPH diaphorase/resazurin fluorescence; Potency, µM (doses to about 115 µM), without a hit: at the highest dose activity change, negative = inhibition, usual class: inhibitors; hit rate 9% among 750; AID 623995;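 also: potency is read from the fitted curve at half-maximal effect; 0% = full WT IDH1 enzyme control and full inhibition = no enzyme wells; nearly all actives have a fitted effect of over 55% in size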
IDH1 R132H conf: inhibits human mutant IDH1 enzyme in cherrypick confirmation | shares compounds with mIDH1 inhibitor | IDH1 R132H enzyme, NADPH diaphorase/resazurin fluorescence | Potency, µM (titrated, usually from 76.6 µM), inactives show top-dose activity change, negative = inhibition, most hits filed as inhibitors | hit rate 83% among 750 | AID 624002; also: potency is read from the fitted curve at half-maximal effect; nearly all actives have a fitted effect of over 50% in size
* marks the source's active call; other numbers are inactive results; ? = inconclusive; . = no result given; [ ] = another dose, or the depositor's remark. Only some compounds are listed: those with a hit (about 2.7% of all), similar ones and a draw of the others. Calls follow the shape of the dose curve; as a rule, active = well fitted curve in the direction sought with a large enough effect; inconclusive = small, poorly fitted or top-dose-only effect, or another doubt; inactive = no such curve, though single readings can be large; an effect the other way counts as inactive or inconclusive.

SMILES	GLP1R cytotox	GLP1R inv ag	TrxR1 substrate	GLP-1R agonist	rTrxR1 inhibitor	mIDH1 inhibitor	Resorufin autofl	IDH1 WT	IDH1 R132H conf
CCOC(=O)c1ccc(N2C(=O)c3n[nH]c(C)c3C2c2ccc(CC)cc2)cc1 (stereo unspecified)	-4%	8%	9%	0%	-5%	?	0	1%	?
CSc1nc(N(C)NC(=O)c2ccc(Cl)cc2)c2ccccc2n1	-49%	-3%	1%	1%	6%	46µM*	4	2%	22µM*
Cc1sc2ccccc2[n+]1CCC[n+]1c(C)sc2ccccc21	.	.	-5%	.	222%	.	.	.	.
COc1ccc(-c2cc3nc(C4CCN(C(=O)OC(C)(C)C)CC4)c(C(=O)O)cn3n2)cc1	-21%	0%	15%	?	2%	21µM*	-6	79µM*	16µM*
N#CC1=C(N)C2=CCCC[C@H]2[C@H](c2cccc(F)c2)C1(C#N)C#N	87%	?	-15%	-12%	?	46µM*	-8	48%	45µM*
CCOc1cccc(N(C(=O)C2COc3ccccc3O2)C(C(=O)NC2CCCCC2)c2ccc(O)cc2)c1 (stereo unspecified)	-15%	?	-6%	6%	-2%	?	5	10%	5.6µM*
CC[C@@H]([C@H](C)O)n1ncn(-c2ccc(N3CCN(c4ccc(OCC5CO[C@@](Cn6cncn6)(c6ccc(F)cc6F)C5)cc4)CC3)cc2)c1=O (stereo partly specified)	.	.	.	-5%	.	.	.	.	.
CCOc1ccc(S(=O)(=O)NC2CC2)cc1	6%	12%	8%[57.1 µM]	2%	6%[57.1 µM]	1%	.	.	.
Cc1ccc(-c2n[nH]c3c2C(c2ccccc2)N(c2ccc(C(=O)O)cc2)C3=O)cc1 (stereo unspecified)	-6%	0%	2%	1%	4%	52µM*	-2	-23%	28µM*
COc1ccc(C2c3c(-c4ccccc4)n[nH]c3C(=O)N2c2ccc(C(=O)O)cc2)c(OC)c1 (stereo unspecified)	0%	3%	-1%	0%	8%	40µM*	6	?	28µM*
O=C(Nc1nnc(SCc2ccc(F)cc2)s1)c1ccc2ncsc2c1	4%	23%	12%	-2%	11%	52µM*	-2	-16%	50µM*
CN(C)c1ccc(/C=N/NC(=O)COc2ccccc2)cc1	-10%	5%	32%	0%	-8%	-15%	.	.	.
COc1cc(/C=C2/C(=O)NN(c3ccc(C)c(Cl)c3)C2=O)cc([N+](=O)[O-])c1O	?	?	-20%	-7%	-23%	25%	.	.	.
Cc1ccc(/C=C/C(=O)c2ccc([N+](=O)[O-])o2)cc1	-18%	12%	-4%	10%	6.3µM*	35µM*	-10	?	8.9µM*
CN1CC=C2C(C#N)=C(N)C(C#N)(C#N)C(c3ccsc3)C2C1 (stereo unspecified)	65%	-21%	55%	-1%	4%[57.1 µM]	?	1	-13%	?
COc1ccc(OC)c2c(/C=C/c3ccc(N(C)C)cc3)ccnc12	.	.	-4%	.	-9%	.	.	.	.
O=C1c2[nH]nc(-c3ccc(Br)cc3)c2C(c2cccc(O)c2)N1c1ccc(Cl)cc1 (stereo unspecified)	?	?	6%	-7%	2%	40µM*	-6	1%	20µM*
COc1cccc(CC(=O)NCc2ccc3c(c2)CCN3C(C)=O)c1	5%	5%	-6%[57.1 µM]	.	2%[57.1 µM]	-8%	.	.	.
CN1C=CC2=C(C#N)C(N)C(C#N)(C#N)[C@H](c3ccccc3)[C@H]2C1 (stereo partly specified)	71%	0%	40%	-20%	13%	?	2	38%	?
O=C(CCCn1ccc2cc(S(=O)(=O)N3CCCC3)ccc21)NCc1ccc(Cl)cc1	-18%	?	1%	.	24%	-18%	.	.	.
CCOC(=O)C1CCCN(C(=S)NC2CCCC2)C1 (stereo unspecified)	-4%	-28%	-1%	4%	-9%	?	1	11%	-2%
Cc1cc(C)cc(N(C(=O)Cc2cccs2)C(C(=O)NC2CCCCC2)c2ccccn2)c1 (stereo unspecified)	-30%	-3%	-5%	-3%	1%	?	3	10%	14µM*
O=C(NC1CCCCC1)C(c1ccco1)N(C(=O)c1csnn1)c1cccc(Cl)c1 (stereo unspecified)	7%	?	7%[57.1 µM]	-2%	15%[0.0914 µM]	?	0	-2%	28µM*
COc1cccc2cc(C(N)=O)oc12	-11%	4%	11%[57.1 µM]	0%	27%	-10%	.	.	.
Cc1ccc(C(C(=O)NC2CCCCC2)N(Cc2ccccc2)C(=O)Cc2c[nH]c3ccccc23)o1 (stereo unspecified)	-26%	?	-7%	-15%	-4%	?	-6	9%	?
CCOc1ccc(NC(=O)CN2C(=O)C(c3ccccc3)=NC23CCC(C)CC3)cc1 (stereo unspecified)	-25%	?	-7%	.	11%	22µM*	2	3%	16µM*
CCOc1ccccc1CNc1ccc2cc(S(=O)(=O)N3CCC(C)CC3)ccc2n1	-13%	?	5%[57.1 µM]	.	15%[57.1 µM]	2%	.	.	.
